# PubChem BioAssay (EPA / NIEHS)
# Inconclusive results are not listed. Calls of active or inactive are those of the source. How the source made its calls: active means hit-call score of the fitted dose curve at least 0.9, where 1 is the maximum; inconclusive means response in the unintended direction; inactive means score below 0.9.
# Tested on: not listed separately
# Assay: ACEA_AR_antagonist_AUC_viability: ACEA Biosciences xCELLigence Real-Time Cell Analysis on Androgen Receptor Antagonism for Viability (AID 2283776);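 further: 22Rv1 human prostate cancer cells growing on impedance electrode plates; area under impedance growth curve at 80 h after dosing as viability; hits lower the growth signal relative to DMSO meaning cytotoxicity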
# In short: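 Real-time electrical impedance tracks 22Rv1 proliferation after continuous compound exposure (top 100 uM final, 1:4 steps, 8 concentrations). The 80 h area-under-curve serves as the cytotoxicity readout relative to DMSO.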
Compound,AC50,outcome
N#CSCSC#N,7.39 µM (active),–
CCOC(=O)CC(SP(=O)(OC)OC)C(=O)OCC (stereo unspecified),–,inactive
CCC(=O)Nc1ccc(Cl)c(Cl)c1,20.7 µM (active),–
CCCSP(=O)(OCC)Oc1ccc(Br)cc1Cl (stereo unspecified),–,inactive
CCCSP(=O)(OCC)SCCC,28.8 µM (active),–
COP(=O)(OC)SCn1c(=O)oc2cc(Cl)cnc21,17.2 µM (active),–
C[Si](Cn1cncn1)(c1ccc(F)cc1)c1ccc(F)cc1,50 µM (active),–
CSC1=N[C@@](C)(c2ccccc2)C(=O)N1Nc1ccccc1,18.1 µM (active),–
CCc1cccc(C)c1N(C(=O)CCl)C(C)COC (stereo unspecified),–,inactive
C=C(C)[C@H]1Cc2c(ccc3c2O[C@@H]2COc4cc(OC)c(OC)cc4[C@@H]2C3=O)O1,0.413 µM (active),–
S=C1NCCN1,–,inactive

# Tested on: frog Estrogen Receptor (ESR1), gene 398734
# Assay: ATG_frER1_XSP1: Attagene TRANS-FACTORIAL Multi-Species (XSP1) HepG2 Assay for frog Estrogen Receptor (ESR1) (AID 2283777)
# In short: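 Human hepatoma HepG2 cells carried transiently transfected multiplexed Gal4-driven reporters and were exposed to test chemicals for 24 hours. Transcripts were quantified by fluorescent RT-PCR with capillary electrophoresis, referenced to DMSO.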
Compound,outcome,AC50
C#CC(C)(C)NC(=O)c1cc(Cl)cc(Cl)c1,inactive,–
CCOP(=S)(OCC)Oc1ccc2c(C)c(Cl)c(=O)oc2c1,inactive,–
CCc1cccc(C)c1N(C(=O)CCl)C(C)COC (stereo unspecified),–,3.42 µM (active)

# Tested on: zebrafish Estrogen Receptor (ESR2A), gene 317734
# Assay: ATG_zfER2a_XSP1: Attagene TRANS-FACTORIAL Multi-Species (XSP1) HepG2 Assay for zebrafish Estrogen Receptor (ESR2A) (AID 2283778)
# In short: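 Cells were transfected, dosed for 24 h, then total RNA was isolated. After oligo(dT) reverse transcription, reporter sequences were amplified, FAM-labelled by primer extension, digested with HpaI and sized by capillary electrophoresis; DMSO served as baseline.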
row,Compound,outcome
1,C#CC(C)(C)NC(=O)c1cc(Cl)cc(Cl)c1,inactive
2,CCOP(=S)(OCC)Oc1ccc2c(C)c(Cl)c(=O)oc2c1,inactive
3,CCc1cccc(C)c1N(C(=O)CCl)C(C)COC (stereo unspecified),inactive

# Target: chicken Estrogen Receptor (ESR1), ESR1 (gene 396099) (UniProt P06212)
# Sequence (P06212 whole entry, looked up): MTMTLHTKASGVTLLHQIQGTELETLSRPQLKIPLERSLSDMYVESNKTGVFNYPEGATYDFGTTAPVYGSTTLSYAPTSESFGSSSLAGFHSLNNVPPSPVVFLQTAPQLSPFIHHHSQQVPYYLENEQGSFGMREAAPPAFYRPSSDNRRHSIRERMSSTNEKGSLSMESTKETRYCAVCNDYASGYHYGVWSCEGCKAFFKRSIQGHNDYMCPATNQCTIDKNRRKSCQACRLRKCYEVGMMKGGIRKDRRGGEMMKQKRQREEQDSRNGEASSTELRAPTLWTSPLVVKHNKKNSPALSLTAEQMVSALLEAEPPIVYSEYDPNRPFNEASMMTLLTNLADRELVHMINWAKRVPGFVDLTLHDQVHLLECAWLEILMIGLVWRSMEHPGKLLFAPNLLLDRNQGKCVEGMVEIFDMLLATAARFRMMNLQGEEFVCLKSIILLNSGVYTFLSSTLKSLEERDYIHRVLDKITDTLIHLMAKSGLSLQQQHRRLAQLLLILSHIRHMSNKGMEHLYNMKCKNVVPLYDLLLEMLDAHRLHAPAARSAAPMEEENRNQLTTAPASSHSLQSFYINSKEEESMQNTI
# Assay: ATG_chERa_XSP1: Attagene TRANS-FACTORIAL Multi-Species (XSP1) HepG2 Assay for chicken Estrogen Receptor (ESR1) (AID 2283779)
# In short: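 Human liver HepG2, transient MRTU transfection (NR-Gal4 chimeras, GAL4-UAS reporters); 24 h compound exposure; 3 nM 6-alpha-fluorotestosterone in medium. Total RNA → RT-PCR → 6-FAM primer extension → HpaI → CE. Positive direction vs DMSO baseline.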
Compound,AC50,outcome
C#CC(C)(C)NC(=O)c1cc(Cl)cc(Cl)c1,50 µM (active),–
CCCOCC(=Nc1ccc(Cl)cc1C(F)(F)F)n1ccnc1,–,inactive
CCOP(=S)(OCC)Oc1ccc2c(C)c(Cl)c(=O)oc2c1,–,inactive
CCc1cccc(C)c1N(C(=O)CCl)C(C)COC (stereo unspecified),9.46 µM (active),–
